PubChem BioAssay
The source made the active and inactive calls.

Columns and labels:
[1] = adipocyte viability effects, profiling panel, cell-based, 3T3-L1 adipocytes, calcein-AM fluorescence, 48 h, basal (AID 1163); details: 3T3-L1 adipocytes viability, higher = more signal
[2] = HepG2 cell viability effects, profiling panel, calcein-AM fluorescence, 48 h, basal (AID 1164); details: higher = more signal
[3] = MM1S cell viability effects, profiling panel, calcein-AM fluorescence, 48 h, basal (AID 1165); details: higher = more signal;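 note: viability of MM1S multiple myeloma cells under basal unstimulated conditions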
[4] = basal RPMI8226 viability, no added stimulus, profiling panel, cell-based, calcein-AM fluorescence, 48 h, PK04 Diversity Set (AID 1166); details: RPMI8226 myeloma viability, higher = more signal;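 note: cells grown under basal conditions without added stimulus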
[5] = basal HepG2 mitochondrial membrane potential changes, profiling panel, cell-based, JC-1 fluorescence, 24 h, 100 nL compound (AID 1167); details: higher = more signal
[6] = basal 3T3-L1 adipocyte mitochondrial potential changes, profiling panel, cell-based, JC-1 fluorescence, 3T3-L1 adipocytes, 24 h, 100 nL compound (AID 1168); details: JC-1 mitochondrial fluorescence, higher = more signal, called active from +8 up or from −8 down
[7] = basal RPMI8226 mitochondrial membrane potential changes, profiling panel, cell-based, JC-1 fluorescence, 24 h, 100 nL compound (AID 1169); details: RPMI8226 myeloma, JC-1 mitochondrial potential fluorescence, higher = more signal
[8] = basal MM1S mitochondrial membrane potential changes, profiling panel, cell-based, JC-1 fluorescence, 24 h, 100 nL compound (AID 1170); details: higher = more signal
[9] = A549 lung cancer cell viability effects, profiling panel, resazurin fluorescence, 24 h, PK04 Diversity Set (AID 1171); details: higher = more signal, called active from +8 up or from −8 down
[10] = HepG2 liver cancer cell viability effects, profiling panel, resazurin fluorescence, 24 h, PK04 Diversity Set (AID 1172); details: higher = more signal
[11] = basal S. cerevisiae growth modulation, no modifier, primary screen, OD600, strain BY4716, 24 h, basal condition (AID 1173); details: OD600, 24 h, higher = more signal, called active from +8 up or from −8 down
[12] = MM1S myeloma cell viability, profiling panel, resazurin fluorescence, basal, 24 h, PK04 Diversity Set (AID 1174); details: higher = more signal, called active from +8 up or from −8 down;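 note: MM1S multiple myeloma cell line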
[13] = molecular target: Dihydroorotate dehydrogenase (quinone), mitochondrial (Plasmodium falciparum (isolate 3D7)) (UniProt Q08210); test: PfDHODH enzyme inhibitors, primary screen, biochemical, C-terminal His tag, absorbance 600 nm (AID 1175); details: DCIP absorbance 600 nm, higher = more signal, called active from +8 up or from −8 down;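 note: recombinant parasite enzyme with a five histidine tag at its C terminus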
[14] = S. cerevisiae RM11-1a growth modifiers, primary screen, strain RM11-1a, OD600, basal, 24 h (AID 1177); details: OD600, 24 h, higher = more signal, called active from +8 up or from −8 down;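 note: cultures grown under basal conditions with no added stressor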
[15] = E. coli acrAB mutant growth effects, primary screen, E. coli filamentation inducers, strain DRC39, OD650, 24 h (AID 1178); details: higher = more signal, called active from +8 up or from −8 down;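 note: growth measured as culture turbidity by optical density at 650 nm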
[16] = E. coli acrAB mutant growth effects, primary screen, E. coli filamentation inducers, strain DRC39, OD650, 48 h (AID 1179);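 note: screen aims at cell division blockers that make cells filament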; details: E. coli DRC39 delta-acrAB growth, higher = more signal, called active from +8 up or from −8 down
[17] = RPMI8226 myeloma cell viability, profiling panel, resazurin fluorescence, basal, 24 h, PK04 Diversity Set (AID 1180); details: higher = more signal;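 note: RPMI8826 multiple myeloma cell line at 5000 cells per well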
[18] = molecular target: E3 ubiquitin-protein ligase XIAP (Homo sapiens) (UniProt P98170); test: XIAP binders, primary screen, biophysical, small-molecule microarray, fluorescence 635 nm (AID 1181); details: small-molecule microarray binding, higher = more signal;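 note: score merges 667 nm emission and signal to noise over triplicate slides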
[19] = system: XIP peptide (Xip251-270) binding; test: small-molecule binders of XIP peptide, primary screen, biochemical, small-molecule microarray, fluorescence 635/667 nm, 0.1 µg/mL protein (AID 1182); details: fluorescent protein binding, 635 nm, higher = more signal, called active from +8 up or from −8 down
XIP peptide (Xip251-270) = test: small-molecule binders of XIP peptide, primary screen, biochemical, small-molecule microarray, fluorescence 635/667 nm, 0.5 µg/mL protein (AID 1183); details: small-molecule microarray binding, fluorescence 635 nm; higher = more signal

E3 ubiquitin-protein ligase XIAP (Homo sapiens), sequence (P98170 whole entry, looked up): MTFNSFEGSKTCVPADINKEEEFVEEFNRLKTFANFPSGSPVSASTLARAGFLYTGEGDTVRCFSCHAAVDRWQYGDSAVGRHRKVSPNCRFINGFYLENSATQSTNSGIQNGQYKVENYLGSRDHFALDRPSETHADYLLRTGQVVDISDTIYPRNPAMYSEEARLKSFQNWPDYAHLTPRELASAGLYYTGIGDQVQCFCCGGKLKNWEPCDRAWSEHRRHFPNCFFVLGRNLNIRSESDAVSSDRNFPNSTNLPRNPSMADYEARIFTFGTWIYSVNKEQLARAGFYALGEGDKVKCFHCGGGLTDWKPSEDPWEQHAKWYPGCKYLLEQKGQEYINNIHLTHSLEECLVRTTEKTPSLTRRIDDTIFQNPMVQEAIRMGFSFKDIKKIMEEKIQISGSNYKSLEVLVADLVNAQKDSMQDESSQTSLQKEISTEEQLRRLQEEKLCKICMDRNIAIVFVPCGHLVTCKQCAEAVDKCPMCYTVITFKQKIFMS
Dihydroorotate dehydrogenase (quinone), mitochondrial (Plasmodium falciparum (isolate 3D7)), sequence (Q08210 whole entry, looked up): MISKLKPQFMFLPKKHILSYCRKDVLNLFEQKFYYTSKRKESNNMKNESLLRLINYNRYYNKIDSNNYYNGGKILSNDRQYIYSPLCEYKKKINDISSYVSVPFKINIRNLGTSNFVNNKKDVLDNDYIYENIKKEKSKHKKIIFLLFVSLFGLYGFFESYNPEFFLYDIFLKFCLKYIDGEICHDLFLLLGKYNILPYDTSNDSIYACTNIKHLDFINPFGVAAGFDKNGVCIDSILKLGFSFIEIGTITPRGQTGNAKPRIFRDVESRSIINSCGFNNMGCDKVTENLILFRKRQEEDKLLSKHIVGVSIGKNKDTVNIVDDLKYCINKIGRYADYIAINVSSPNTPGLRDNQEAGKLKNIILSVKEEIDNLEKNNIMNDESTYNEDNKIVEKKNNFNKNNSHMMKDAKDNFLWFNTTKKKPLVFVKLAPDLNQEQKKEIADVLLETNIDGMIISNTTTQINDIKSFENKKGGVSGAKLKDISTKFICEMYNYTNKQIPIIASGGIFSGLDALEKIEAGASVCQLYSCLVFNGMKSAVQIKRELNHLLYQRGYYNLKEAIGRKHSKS

SMILES	z-score [1]	z-score [2]	z-score [3]	z-score [4]	z-score [5]	z-score [6]	z-score [7]	z-score [8]	z-score [9]	z-score [10]	z-score [11]	z-score [12]	composite z-score [13]	z-score [14]	z-score [15]	z-score [16]	z-score [17]	composite z-score [18]	composite z-score [19]	composite z-score (XIP peptide (Xip251-270))
C=C(C1=CCN(S(=O)(=O)c2ccc(C)cc2)C1)[C@@H](OC(C)=O)[C@@H]1CCCN1S(=O)(=O)c1ccccc1[N+](=O)[O-]	1.9	-3.37	-3.21	-4.14	1.04	0.496 (inactive)	-1.21	-2.86	0.0974 (inactive)	0.174	-0.372 (inactive)	-7.03 (inactive)	1 (inactive)	1.39 (inactive)	2.93 (inactive)	1.38 (inactive)	-4.54	-0.301	0.698 (inactive)	-0.737
C=CC[C@@H](OC(=O)Nc1ccc(SC)cc1)c1ccc(OCCO)cc1	0.344	-0.0505	-0.2	0.0111	-2.22	0.812 (inactive)	0.561	-0.774	0.364 (inactive)	0.537	-5.16 (inactive)	0.822 (inactive)	-1.13 (inactive)	-0.0086 (inactive)	1.28 (inactive)	0.899 (inactive)	0.301	-0.0773	1.08 (inactive)	-0.689
CN(C)CCCC[C@@H]1NC(=O)[C@@H]2C[C@H](C(=O)NCCCCCNC(=O)CS)[C@H](c3cccc(OCCO)c3)N2C1=O	1.56	-1.33	-0.669	-0.348	0.902	0.533 (inactive)	0.526	0.249	-0.42 (inactive)	-0.0484	-1.86 (inactive)	0.78 (inactive)	-1.83 (inactive)	-2.53 (inactive)	0.431 (inactive)	-0.248 (inactive)	0.608	-0.135	0.62 (inactive)	-0.351
COC(=O)[C@@]1(CCC(=O)OC(C)(C)C)COC(c2ccc(OCCCO)cc2)=N1	1.52	-0.528	0.203	-0.0712	-0.407	-0.0189 (inactive)	0.614	0.396	0.307 (inactive)	0.863	-1.27 (inactive)	0.867 (inactive)	-0.402 (inactive)	-0.612 (inactive)	2.83 (inactive)	1.14 (inactive)	1.1	-0.217	-0.191 (inactive)	-1.66
C=C(COC)C(=O)CC[C@@H](OC(=O)c1ccccc1-c1ccccc1C(=O)O)c1cccc(OCCO)c1	0.649	-0.441	-1.99	-1.43	0.0537	0.469 (inactive)	-0.0226	1.4	1.2 (inactive)	0.417	-0.749 (inactive)	0.0335 (inactive)	-0.733 (inactive)	0.291 (inactive)	1.16 (inactive)	0.755 (inactive)	0.458	0.109	0.43 (inactive)	-0.29
C=CCC(OC(C)=O)[C@@H]1[C@@H](N(Cc2cccc3ccccc23)C(=O)Cc2ccc(OC)cc2)c2cc(OCCCO)ccc2N1C(=O)Cc1ccc(OC)cc1 (stereo not given in full)	1.47	0.691	1.76	-1.55	2.38	0.847 (inactive)	-0.44	0.791	0.493 (inactive)	-0.197	-1.63 (inactive)	0.844 (inactive)	0.363 (inactive)	-0.27 (inactive)	1.51 (inactive)	0.443 (inactive)	0.666	0.183	-0.203 (inactive)	-0.665
C=C(COC)/C(=C/C[C@H](OC(C)=O)c1cccc(OCCO)c1)c1cc(C(=O)OC)ccc1OC	0.81	-2.15	0.0939	-1.1	0.616	1.88 (inactive)	-0.252	0.471	-1.03 (inactive)	-0.231	-17.6 (active)	0.975 (inactive)	-9.35 (active)	-21.4 (active)	1.24 (inactive)	0.802 (inactive)	0.59	0.0077	0.876 (inactive)	0.876
COc1ccc([Si](C)(C)[C@H]2[C@H](CCO)O[C@@]3(C(=O)N(Cc4ccc(N5C(=O)c6cccc7cccc5c67)cc4)c4ccccc43)[C@@H]2C)cc1	2.06	-2.91	-1.23	-3.75	0.00974	1.68 (inactive)	-1.07	-1.6	-2.51 (inactive)	-1.26	-0.433 (inactive)	-2.4 (inactive)	-0.344 (inactive)	2.48 (inactive)	2.3 (inactive)	1.4 (inactive)	-4.55	0.0223	0.529 (inactive)	0.623
COCCOC(=O)N1C(=O)[C@@]2(c3cc(C#CC4(O)CCCCCC4)ccc31)[C@H](c1ccc(O)cc1)N1[C@H](c3ccccc3)[C@H](c3ccccc3)OC(=O)[C@H]1[C@@H]2C(N)=O	1.46	0.638	-2.22	-4.23	-1.6	-0.385 (inactive)	-0.735	0.246	0.928 (inactive)	0.228	-1.38 (inactive)	0.951 (inactive)	0.194 (inactive)	-0.95 (inactive)	0.158 (inactive)	0.155 (inactive)	0.778	0.166	1.84 (inactive)	0.821
